Experiment [1] in a line: ATG_CRE_CIS: Attagene CIS-FACTORIAL HepG2 Assay for human cAMP Responsive Element (CRE) binding protein 3 (AID 2282926). The following applies: HepG2 CRE cis-reporter, Attagene multiplexed mRNA; actives raise or lower the signal. The essentials:
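HepG2 cells transiently transfected with a multiplexed reporter library (CRE-driven unit among them) were dosed for 24 h. Reporter mRNA was quantified by RT-PCR, fluorescent labelling, HpaI digestion and capillary electrophoresis, with bidirectional fitting against DMSO baseline.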

Experiment [2] deals with CCAAT/enhancer-binding protein beta (Homo sapiens) (UniProt P17676). The experiment is described as follows: ATG_C_EBP_CIS: Attagene CIS-FACTORIAL HepG2 Assay for human CCAAT/Enhancer Binding Protein (C/EBP) beta (AID 2282927). The following applies: HepG2 Attagene cis-factorial transcription factor reporter; actives raise or lower the signal. In short, it runs like this:
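HepG2 transiently transfected with multiplexed reporter units under cis-regulatory promoters reporting endogenous C/EBPb activity. After 24 h exposure, reporter mRNA assayed by RT-PCR, fluorescent labelling, HpaI digestion and capillary electrophoresis; bidirectional fitting versus DMSO.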

Experiment [3] in a line: ATG_CMV_CIS: Attagene CIS-FACTORIAL HepG2 Assay for human CMV (Internal Marker) (AID 2282928).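 Further: endpoint acts as a background internal control marker rather than a target.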 The following applies: HepG2 CMV promoter reporter, transcription factor profiling; actives raise or lower the signal. In short, it runs like this: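 CMV internal-marker background readout in transiently transfected HepG2 cells bearing cis-regulated reporter units. Reporter mRNA is measured 24 h after dosing by RT-PCR and capillary electrophoresis, with bidirectional fitting against DMSO.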

Drawing on PubChem BioAssay (EPA / NIEHS), this text covers outcome and AC50 for 14 compounds.

SMILES strings stand for the structures. Active and inactive are the calls of the source. How the source made its calls: active means hit-call score of the fitted dose curve at least 0.9, where 1 is the maximum; inactive means score below 0.9.

Sequence of CCAAT/enhancer-binding protein beta (Homo sapiens) (P17676 whole entry, looked up): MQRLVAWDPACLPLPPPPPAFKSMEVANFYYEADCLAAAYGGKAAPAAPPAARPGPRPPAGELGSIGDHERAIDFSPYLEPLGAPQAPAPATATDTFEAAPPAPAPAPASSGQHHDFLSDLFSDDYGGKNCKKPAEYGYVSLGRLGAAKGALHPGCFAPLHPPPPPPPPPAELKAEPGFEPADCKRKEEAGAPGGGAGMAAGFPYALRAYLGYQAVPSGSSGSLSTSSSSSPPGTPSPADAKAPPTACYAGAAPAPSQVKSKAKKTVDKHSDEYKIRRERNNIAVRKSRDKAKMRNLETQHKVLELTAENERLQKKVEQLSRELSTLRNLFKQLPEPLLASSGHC

As to `CCC[N+](CCC)(CCC)CCC`, the compound was called inactive in experiment [1], in experiment [2] and in experiment [3].
For the compound `O=S(=O)(F)C(F)(F)C(F)(F)C(F)(F)C(F)(F)F`, the result in experiment [1], in experiment [2] and in experiment [3] was inactive.
As to `Cc1ccc(CCl)cc1`, the compound was classed as inactive in experiment [1], in experiment [2] and in experiment [3].
In the case of `CCOP(=S)(OCC)SCSc1cc(Cl)ccc1Cl`, the call in experiment [1], in experiment [2] and in experiment [3] was inactive.
Take `BrCc1ccc(Br)cc1`: the result in experiment [1], in experiment [2] and in experiment [3] was inactive.
Take `C=C(C)C(=O)OCCCCOC(=O)C(=C)C`: the result in experiment [1], in experiment [2] and in experiment [3] was inactive.
One may read the AC50 as the midpoint of the concentration-response curve, whichever way the signal moves. As for `C[C@@H]1O[C@@H](O[C@H]2C[C@@H](O)[C@]3(CO)[C@H]4[C@H](O)C[C@]5(C)[C@@H](C6=CC(=O)OC6)CC[C@]5(O)[C@@H]4CC[C@]3(O)C2)[C@H](O)[C@H](O)[C@H]1O`, the values for the AC50 in experiment [1] and in experiment [2] were 0.512 µM (active) and 0.0716 µM (active), respectively. The result in experiment [3] was inactive.
For `O=NN1CCOCC1`, the compound was classed as inactive in experiment [1], in experiment [2] and in experiment [3].
In the case of `Nc1ccc(-c2ccccc2)cc1`, the compound was called inactive in experiment [1], in experiment [2] and in experiment [3].
Consider `Oc1c(Br)cc(Br)cc1Br`, for which the outcome in experiment [1], in experiment [2] and in experiment [3] was inactive.
As to `C=CC(=O)OCC(COC(=O)C=C)(COC(=O)C=C)COC(=O)C=C`, the compound was classed as inactive in experiment [1] and in experiment [2]. Further, the AC50 in experiment [3] is 8.92 µM (active).
Regarding `CCOC(=O)CC(=O)CCl`, the concentration at half-maximal activity (AC50) in experiment [1] was 176 µM (active); in experiment [2], 183 µM (active); in experiment [3], 65.7 µM (active).
In the case of `O=[N+]([O-])c1ccccc1O`, the result in experiment [1], in experiment [2] and in experiment [3] was inactive.
For the compound `CC1(C)[C@H](C(=O)O[C@H](C#N)c2cccc(Oc3ccccc3)c2)[C@@H]1/C=C(\Cl)C(F)(F)F`, the compound was classed as inactive in experiment [1], in experiment [2] and in experiment [3].
